Measured values as given in PubChem BioAssay.
Active and inactive are the calls of the source. Unless noted, no rule for the calls is given here.

What was measured:
[1] = system: Wnt5a (protein binding on small-molecule microarray); test: Wnt5a binders on small-molecule microarray, primary screen, biophysical, 635/667 nm fluorescence (AID 1142); settings: 635 nm fluorescence, higher = more signal;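 also: fluorescence read at 667 nm with signal to noise per printed feature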
[2] = cell viability in Huh7 cells, primary screen, cytotoxicity control for HCV replication inhibitor project, CellTiter-Glo luminescence, basal, 48 h (AID 1143); settings: Huh7 HCV replicon, higher = more signal, called active from +8 up or from −8 down;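 also: Huh7 hepatoma cells carrying a hepatitis C replication reporter with no stimulus; test concentration not given here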
[3] = P. aeruginosa biofilm formation inhibitors, primary screen, PAO1 strain, BacTiter-Glo luminescence, LB-PBS (AID 1144); settings: 12 h, higher = more signal
[4] = CREB reporter modulators without forskolin, primary screen, cell-based, PC12, CRE-LacZ reporter, unstimulated (AID 1145); settings: no forskolin, luminescence, 4.5 h, higher = more signal, called active from +8 up or from −8 down
[5] = CREB reporter modulators under forskolin, primary screen, cell-based, PC12, CRE-LacZ reporter, forskolin-stimulated (AID 1146); settings: luminescence, 4.5 h, higher = more signal, called active from +8 up or from −8 down;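 also: PC12 cells with 6xCRE LacZ reporter stimulated by forskolin 10 µM; beta-galactosidase reporter signal reflecting CREB driven transcription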
[6] = target: Streptavidin (Streptomyces avidinii) (UniProt P22629); test: streptavidin binders on small-molecule microarray, primary screen, artefact control for SMM compound annotation, biophysical, 635/667 nm fluorescence (AID 1147); settings: streptavidin binding, higher = more signal;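 also: signal reflects streptavidin binding to arrayed compounds as a control protein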
[7] = small-molecule binders of probe aInhba, primary screen, biochemical, small-molecule microarray, 635/667 nm fluorescence (AID 1148); settings: higher = more signal;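 also: score merges 667nm spot fluorescence with signal-to-noise for antibody binding to printed compounds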
[8] = target: Torsin-1A (Homo sapiens) (UniProt O14656); test: torsin A binders from cell lysate, primary screen, small-molecule microarray, wild-type, 635/667 nm (AID 1149); settings: COS7 hTOR1A-WT lysate, 635 nm fluorescence, higher = more signal
[9] = target: Torsin-1A (Homo sapiens) (UniProt O14656); test: small-molecule binders of mutant TOR1A in lysate, primary screen, cell lysate, small-molecule microarray, COS7 lysate, 635/667 nm fluorescence (AID 1150); settings: COS7 hTOR1A mutant lysate, 635 nm fluorescence, higher = more signal;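 also: score pools 667 nm emission and signal to noise measuring lysate protein binding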
[10] = system: Sonic hedgehog protein (Shh); test: small-molecule binders of Shh protein, primary screen, biochemical, small-molecule microarray, 635/667 nm fluorescence (AID 1151); settings: small-molecule microarray binding, 635 nm fluorescence; higher = more signal;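 also: Shh protein binding to compounds spotted on small-molecule microarray slides; score combines spot fluorescence intensity with signal-to-noise across triplicate slides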
[11] = E. coli DRC41 culture turbidity changes, primary screen, E. coli filamentation inducer project, strain DRC41, OD650, 48 h (AID 1152);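 also: E. coli MC1000 strain DRC41 lacking acrAB efflux pump and sulA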; settings: E. coli DRC41 (acrAB sulA), higher = more signal, called active from +8 up or from −8 down
[12] = small-molecule binders of probe aLefty1, primary screen, biochemical, small-molecule microarray, 635/667 nm fluorescence (AID 1153); settings: higher = more signal;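 also: score merges spot fluorescence with signal-to-noise ratio from the scanned slide images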
[13] = PSAC antagonists in infected red cells, primary screen, cell-based, P. falciparum Indochina, OD700, 1 h (AID 1154); settings: P. falciparum Indochina infected RBC osmotic lysis, higher = more signal, called active from +8 up or from −8 down
[14] = PSAC antagonists in infected red cells, primary screen, cell-based, P. falciparum Indochina, OD700, 2 h (AID 1155);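 also: lysis reports solute entry through the parasite surface anion channel PSAC; channel blockers reduce lysis of infected cells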; settings: P. falciparum Indochina infected erythrocytes, osmotic lysis OD700; higher = more signal, called active from +8 up or from −8 down
[15] = osmotic lysis modulators in infected erythrocytes, primary screen, PSAC antagonist project, cell-based, P. falciparum Indochina, OD700, 3 h (AID 1156); settings: higher = more signal, called active from +8 up or from −8 down
[16] = PSAC antagonists in infected red cells, primary screen, cell-based, P. falciparum Indochina, OD700, 18 h (AID 1157); settings: P. falciparum Indochina infected erythrocytes, osmotic lysis OD700, 18 h; higher = more signal, called active from +8 up or from −8 down
[17] = modulators of S6 phosphorylation in cells, primary screen, cell-based, A549, cytoblot, luminescence, serum-stimulated (AID 1158); settings: A549 phospho-S6 cytoblot, 5 h, higher = more signal;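 also: serum-stimulated A549 lung adenocarcinoma cells; signal is phosphorylated S6 detected by cytoblot immunostaining with HRP secondary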
[18] = target: NADPH oxidase 2 (Homo sapiens) (UniProt P04839); test: NOX2-dependent H2O2 signal modulators, primary screen, NOX inhibitor project, cell-based, HEK293-NOX2, PMA-stimulated, Amplex Red fluorescence (AID 1159); settings: 45 min, higher = more signal, called active from +8 up or from −8 down; also: test concentration not given here
[19] = target: NADPH oxidase 4 (Homo sapiens) (UniProt Q9NPH5); test: NOX4-dependent H2O2 signal modulators, primary screen, NOX inhibitor project, cell-based, HEK293-NOX4, tetracycline-induced, Amplex Red fluorescence (AID 1160); settings: 45 min, higher = more signal, called active from +8 up or from −8 down
[20] = target: NADPH oxidase 5 (Homo sapiens) (UniProt Q96PH1); test: NOX5-dependent H2O2 signal modulators, primary screen, NOX inhibitor project, cell-based, HEK293-NOX5, Amplex Red fluorescence (AID 1161); settings: HEK293-NOX5, ionomycin, 45 min, higher = more signal
Chain of NADPH oxidase 5 (Homo sapiens) (Q96PH1 whole entry, looked up): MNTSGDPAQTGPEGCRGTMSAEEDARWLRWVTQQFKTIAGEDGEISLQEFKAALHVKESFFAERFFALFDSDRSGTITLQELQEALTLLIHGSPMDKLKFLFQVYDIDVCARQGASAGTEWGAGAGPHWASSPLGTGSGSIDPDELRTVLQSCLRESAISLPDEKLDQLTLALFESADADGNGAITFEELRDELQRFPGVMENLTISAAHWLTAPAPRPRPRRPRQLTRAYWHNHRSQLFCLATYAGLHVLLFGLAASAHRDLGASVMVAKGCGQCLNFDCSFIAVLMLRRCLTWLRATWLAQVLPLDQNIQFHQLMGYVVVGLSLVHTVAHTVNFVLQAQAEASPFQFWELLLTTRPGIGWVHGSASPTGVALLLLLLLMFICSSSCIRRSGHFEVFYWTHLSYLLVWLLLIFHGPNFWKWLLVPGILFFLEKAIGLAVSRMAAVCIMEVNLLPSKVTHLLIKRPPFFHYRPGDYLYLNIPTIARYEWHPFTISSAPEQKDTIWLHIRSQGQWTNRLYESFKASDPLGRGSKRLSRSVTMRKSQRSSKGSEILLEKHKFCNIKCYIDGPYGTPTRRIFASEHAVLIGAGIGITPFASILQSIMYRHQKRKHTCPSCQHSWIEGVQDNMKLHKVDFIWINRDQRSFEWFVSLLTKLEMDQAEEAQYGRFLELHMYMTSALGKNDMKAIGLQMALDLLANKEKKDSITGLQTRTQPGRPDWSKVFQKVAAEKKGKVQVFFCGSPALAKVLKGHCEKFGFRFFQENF

Chain of Streptavidin (Streptomyces avidinii) (P22629 whole entry, looked up): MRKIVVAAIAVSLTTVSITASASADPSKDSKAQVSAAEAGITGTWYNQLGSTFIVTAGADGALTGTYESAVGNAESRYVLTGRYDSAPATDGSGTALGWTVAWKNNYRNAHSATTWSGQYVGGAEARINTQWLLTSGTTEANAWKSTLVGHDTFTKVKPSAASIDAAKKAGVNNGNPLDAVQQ
Chain of NADPH oxidase 4 (Homo sapiens) (Q9NPH5 whole entry, looked up): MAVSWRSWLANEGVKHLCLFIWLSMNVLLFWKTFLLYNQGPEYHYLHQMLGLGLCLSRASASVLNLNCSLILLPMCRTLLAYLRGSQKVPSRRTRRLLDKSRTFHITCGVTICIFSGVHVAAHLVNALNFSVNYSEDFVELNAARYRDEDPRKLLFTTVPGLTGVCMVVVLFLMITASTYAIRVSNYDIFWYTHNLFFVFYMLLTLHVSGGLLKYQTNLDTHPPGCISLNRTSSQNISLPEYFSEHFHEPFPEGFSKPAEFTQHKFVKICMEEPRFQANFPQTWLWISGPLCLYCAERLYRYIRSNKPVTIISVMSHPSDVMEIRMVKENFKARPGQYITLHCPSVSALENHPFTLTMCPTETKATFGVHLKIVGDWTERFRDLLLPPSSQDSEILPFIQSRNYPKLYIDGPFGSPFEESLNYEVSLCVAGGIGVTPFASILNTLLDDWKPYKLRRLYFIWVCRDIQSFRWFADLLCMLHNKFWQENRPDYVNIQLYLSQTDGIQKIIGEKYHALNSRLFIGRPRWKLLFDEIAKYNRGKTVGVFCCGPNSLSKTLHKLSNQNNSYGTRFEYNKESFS
Chain of NADPH oxidase 2 (Homo sapiens) (P04839 whole entry, looked up): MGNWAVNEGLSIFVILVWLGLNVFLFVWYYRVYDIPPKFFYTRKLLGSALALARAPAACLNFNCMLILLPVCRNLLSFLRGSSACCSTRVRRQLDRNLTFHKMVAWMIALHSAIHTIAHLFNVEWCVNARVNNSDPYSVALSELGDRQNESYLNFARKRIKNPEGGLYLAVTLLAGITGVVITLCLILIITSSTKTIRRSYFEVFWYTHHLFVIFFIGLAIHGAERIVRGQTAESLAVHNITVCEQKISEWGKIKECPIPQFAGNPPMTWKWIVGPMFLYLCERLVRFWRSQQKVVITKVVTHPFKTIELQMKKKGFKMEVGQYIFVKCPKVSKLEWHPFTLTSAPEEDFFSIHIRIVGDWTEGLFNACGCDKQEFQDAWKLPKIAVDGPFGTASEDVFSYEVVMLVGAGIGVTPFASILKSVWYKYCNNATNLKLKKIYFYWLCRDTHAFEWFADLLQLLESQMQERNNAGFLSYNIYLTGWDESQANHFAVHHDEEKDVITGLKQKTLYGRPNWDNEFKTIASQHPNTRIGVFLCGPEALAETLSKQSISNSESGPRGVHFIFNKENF
Chain of Torsin-1A (Homo sapiens) (O14656 whole entry, looked up): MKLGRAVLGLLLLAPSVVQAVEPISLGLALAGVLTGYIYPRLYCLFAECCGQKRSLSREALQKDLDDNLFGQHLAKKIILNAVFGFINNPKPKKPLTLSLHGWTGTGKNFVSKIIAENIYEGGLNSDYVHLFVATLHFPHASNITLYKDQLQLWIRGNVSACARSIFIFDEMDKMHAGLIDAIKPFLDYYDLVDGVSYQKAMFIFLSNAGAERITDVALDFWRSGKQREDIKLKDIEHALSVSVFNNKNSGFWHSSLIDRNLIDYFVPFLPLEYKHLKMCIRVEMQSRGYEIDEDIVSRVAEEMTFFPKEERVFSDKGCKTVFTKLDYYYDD

## NC(=O)NCC#Cc1ccc2c(c1)[C@]1(C(=O)N2)[C@H](c2ccccc2OCCO)N2[C@H](c3ccccc3)[C@H](c3ccccc3)OC(=O)[C@H]2[C@@H]1C(=O)NC[C@H](O)c1ccccc1
[1]
  composite z-score: -0.287
[2]
  z-score: -2.62 (inactive)
[3]
  z-score: 0.129 (inactive)
[4]
  z-score: 0.0384 (inactive)
[5]
  z-score: -0.278 (inactive)
[6]
  composite z-score: 0.83
[7]
  composite z-score: -0.101
[8]
  composite z-score: 0.142
[9]
  composite z-score: -0.487
[10]
  composite z-score: -0.174
[11]
  z-score: 2.83 (inactive)
[12]
  composite z-score: -0.103
[13]
  z-score: 0.925 (inactive)
[14]
  z-score: -0.918 (inactive)
[15]
  z-score: -0.313 (inactive)
[16]
  z-score: -1.54 (inactive)
[17]
  z-score: 2.83
[18]
  z-score: 1.74 (inactive)
[19]
  z-score: 0.869 (inactive)
[20]
  z-score: 0.062

## CC(C)[Si]1(C(C)C)OCc2cc(C3CC3)nc(-c3ccc(Oc4ccccc4)cc3)c21
[1]
  composite z-score: -0.223
[2]
  z-score: -1.03 (inactive)
[3]
  z-score: -0.823 (inactive)
[4]
  z-score: -0.113 (inactive)
[5]
  z-score: 0.0211 (inactive)
[6]
  composite z-score: -0.502
[7]
  composite z-score: -0.0604
[8]
  composite z-score: 0.726
[9]
  composite z-score: -1.07
[10]
  composite z-score: -0.241
[11]
  z-score: -0.367 (inactive)
[12]
  composite z-score: -0.284
[13]
  z-score: 2.58 (inactive)
[14]
  z-score: 1.8 (inactive)
[15]
  z-score: 0.508 (inactive)
[16]
  z-score: 1.29 (inactive)
[17]
  z-score: -0.389
[18]
  z-score: 1.11 (inactive)
[19]
  z-score: 0.344 (inactive)
[20]
  z-score: 0.322

## CC1CC/C=C\[C@H]2OC34C=CCN(Cc5ccccc5)C(=O)[C@H]3N(C(CO)C(C)C)C(=O)[C@@H]4C2C(=O)O1 (stereo not given in full)
[1]
  composite z-score: -0.0818
[2]
  z-score: -0.0399 (inactive)
[3]
  z-score: 1.09 (inactive)
[4]
  z-score: 2.1 (inactive)
[5]
  z-score: 1.43 (inactive)
[6]
  composite z-score: -0.854
[7]
  composite z-score: -0.0695
[8]
  composite z-score: 0.505
[9]
  composite z-score: -0.741
[10]
  composite z-score: -0.0532
[11]
  z-score: 0.084 (inactive)
[12]
  composite z-score: -0.149
[13]
  z-score: 1.42 (inactive)
[14]
  z-score: 0.667 (inactive)
[15]
  z-score: 0.97 (inactive)
[16]
  z-score: 0.304 (inactive)
[17]
  z-score: -0.529
[18]
  z-score: 1.84 (inactive)
[19]
  z-score: 0.983 (inactive)
[20]
  z-score: 2.21

## CC[C@@H]1O[Si](C(C)C)(C(C)C)c2c1cc(-c1cc(C)c(OC)c(C)c1)nc2-c1ccc(Oc2ccccc2)cc1
[1]
  composite z-score: -0.216
[2]
  z-score: 0.0485 (inactive)
[3]
  z-score: -0.523 (inactive)
[4]
  z-score: -0.491 (inactive)
[5]
  z-score: 0.316 (inactive)
[6]
  composite z-score: -0.21
[7]
  composite z-score: -0.231
[8]
  composite z-score: -0.851
[9]
  composite z-score: -0.542
[10]
  composite z-score: 0.305
[11]
  z-score: -0.109 (inactive)
[12]
  composite z-score: 0.0101
[13]
  z-score: -0.261 (inactive)
[14]
  z-score: 0.26 (inactive)
[15]
  z-score: 0.827 (inactive)
[16]
  z-score: 0.311 (inactive)
[17]
  z-score: 0.189
[18]
  z-score: -1.36 (inactive)
[19]
  z-score: -0.672 (inactive)
[20]
  z-score: -2.04

## CCCCC(CC)C(O)C1C=CC2C(=O)N(c3ccccc3)C(=O)C2N1Nc1ccc(C#N)cc1 (stereo not given)
[1]
  composite z-score: 0.648
[2]
  z-score: 0.308 (inactive)
[3]
  z-score: -1.55 (inactive)
[4]
  z-score: 0.819 (inactive)
[5]
  z-score: 0.176 (inactive)
[6]
  composite z-score: 1.18
[7]
  composite z-score: 0.722
[8]
  composite z-score: -0.064
[9]
  composite z-score: 0.68
[10]
  composite z-score: -0.387
[11]
  z-score: 0.344 (inactive)
[12]
  composite z-score: 0.834
[13]
  z-score: 9.85 (active)
[14]
  z-score: 2.68 (inactive)
[15]
  z-score: 1.89 (inactive)
[16]
  z-score: 1.54 (inactive)
[17]
  z-score: -0.423
[18]
  z-score: 0.414 (inactive)
[19]
  z-score: -2.2 (inactive)
[20]
  z-score: -1.91

## COc1ccc(CCNC(=O)[C@@]2(Cc3ccccc3I)c3ccccc3C(=O)N(C3CCCCC3)[C@H]2c2ccc(CO)cc2)cc1
[1]
  composite z-score: -0.372
[2]
  z-score: -6.39 (inactive)
[3]
  z-score: -1.43 (inactive)
[4]
  z-score: -0.0243 (inactive)
[5]
  z-score: -1.06 (inactive)
[6]
  composite z-score: 0.623
[7]
  composite z-score: 0.0198
[8]
  composite z-score: -0.57
[9]
  composite z-score: -0.0979
[10]
  composite z-score: -0.193
[11]
  z-score: 0.535 (inactive)
[12]
  composite z-score: -0.104
[13]
  z-score: 3.52 (inactive)
[14]
  z-score: 0.502 (inactive)
[15]
  z-score: 1.27 (inactive)
[16]
  z-score: -0.31 (inactive)
[17]
  z-score: 3.35
[18]
  z-score: 0.189 (inactive)
[19]
  z-score: -1.09 (inactive)
[20]
  z-score: -2.19

## COc1ccc(CCNC(=O)[C@@H]2c3ccccc3C(=O)N(C3CCCCC3)[C@H]2c2ccc(CO)cc2)cc1
[1]
  composite z-score: 0.378
[2]
  z-score: -2.93 (inactive)
[3]
  z-score: -0.0661 (inactive)
[4]
  z-score: -0.295 (inactive)
[5]
  z-score: -0.582 (inactive)
[6]
  composite z-score: -0.11
[7]
  composite z-score: -0.0087
[8]
  composite z-score: -0.78
[9]
  composite z-score: 0.767
[10]
  composite z-score: -0.0203
[11]
  z-score: -0.71 (inactive)
[12]
  composite z-score: -0.0149
[13]
  z-score: 2.58 (inactive)
[14]
  z-score: 0.163 (inactive)
[15]
  z-score: 1.71 (inactive)
[16]
  z-score: 0.0567 (inactive)
[17]
  z-score: 0.491
[18]
  z-score: -0.415 (inactive)
[19]
  z-score: -0.546 (inactive)
[20]
  z-score: -2.31
